Rows were chosen to be rich in hits. Some 2.1% of all compounds tested hit in one or more screens of this group.
FUS yeast rescue = rescues growth of FUS-expressing yeast; S. cerevisiae FUS-expressing, growth rescue, OD600, 24 h; Potency, µM (highest dose often 76.6 µM), hits mostly activators; 390,000 compounds, 0.24% hits; AID 1347120;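 further: plate controls were DMSO vehicle for no effect and reference control for full effect; nearly all actives have a fitted effect of over 55% in size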
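Read-out: OD at 600 nm after 24hr at 30C, reporting rescue of FUS-induced yeast toxicity. Cells at OD 0.005 in galactose (2%) minimal medium; compounds tested in a dilution series; CP55940 titration from 92uM final as control.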
aSyn rescue = inhibitors of alpha-synuclein toxicity in yeast; 370,000 compounds, 0.14% hits; Potency, µM (series often up to 46.1 µM), inactives show top-dose growth rescue (activation), actives largely listed as activators; AID 652106; Yeast expressing alpha-synuclein, growth rescue, BacTiter-Glo, 24 h; further: % of control where 0% means no effect; nearly all actives have a fitted effect of over 65% in size
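Readout is rescue of growth in alpha-synuclein-expressing yeast, so inhibitors of toxicity appear as activators. Growth after 24 hr at 30 deg C in galactose medium is quantified by luminescence.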
TDP43 rescue = TDP-43 toxicity inhibition in yeast | TDP-43 expressing yeast growth rescue, BacTiter-Glo, 24 h | Potency, µM (titrated, usually from 46.1 µM), inactives show at the top dose growth rescue (activation), usual class: activators | 410,000 compounds, 1.8% hits; further: % of control where 0% means no effect; nearly all actives have a fitted effect of over 50% in size
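Yeast expressing TDP-43 (pregrown in raffinose, seeded at OD600=0.02 in galactose medium) exposed to compounds 24 hr at 30 deg C. Growth read by BacTiter-Glo luminescence; rescue of toxicity appears as increased signal.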
Abeta yeast res = compounds reversing amyloid beta toxicity in yeast; yeast expressing A-beta42, growth rescue, OD600, 48 h; response scale: 0% DMSO, 100% iron-clioquinol control; Potency, µM (top dose mostly 46.1 µM), most hits filed as activators; 410,000 compounds, 0.063% hits; further: nearly all actives have a fitted effect of over 55% in size
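Growth rescue measured by 600 nm absorbance after 48 h yeast culture at 30 C with compound. Values normalized between DMSO and an equimolar ferric chloride plus clioquinol control.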
Numbers without * were called inactive; [ ] = another dose, or the depositor's remark. The call rests on the fitted dose curve; in most records, active means well fitted curve in the direction sought with a large enough effect; inconclusive means small, poorly fitted or top-dose-only effect, or another doubt; inactive means no such curve, though single readings can be large; an effect the other way counts as inactive or inconclusive. Potency means the concentration at half of the fitted maximal effect.

COc1ccc(C(=O)C23CN4CN(CN(C4)C2)C3)cc1 was read as FUS yeast rescue inactive, aSyn rescue -9%, TDP43 rescue -23% and Abeta yeast res inactive.
`CC1C(OC(=O)CCC(=O)NC(C)(C)CO)O[C@H]2OC3(C)CC[C@H]4[C@H](C)CCC1C24OO3` (stereo not given in full) gave FUS yeast rescue inactive, aSyn rescue -10%, TDP43 rescue 22µM* and Abeta yeast res inactive.
O=Cc1c(NCc2ccc(Cl)cc2)c2ccccc2[nH]c1=O was read as FUS yeast rescue inactive, aSyn rescue 14%, TDP43 rescue inconclusive and Abeta yeast res inactive.
For c1ccc(C2c3ccccc3-n3nncc3CN2CC2CCCCC2)cc1 (stereo not given) the results were FUS yeast rescue inactive, aSyn rescue -29%, TDP43 rescue 16µM* and Abeta yeast res inactive.
For CCCCCCCCCCCCCC(=O)O[C@@H]1[C@@H](C)[C@@]2(O)[C@@H](C=C(CO)C[C@@]3(O)C(=O)C(C)=C[C@@H]23)C2C(C)(C)[C@@]21OC(C)=O (stereo not given in full) the results were aSyn rescue 8%.
For Cn1cccc1C(=O)OCC(=O)NCCc1ccc(S(N)(=O)=O)cc1 the results were aSyn rescue -3%, TDP43 rescue -31% and Abeta yeast res inactive.
`CC(=O)c1cn(CCCOc2ccccc2)c2ccccc12` gave FUS yeast rescue inactive, aSyn rescue 14%, TDP43 rescue 11µM* and Abeta yeast res inactive.
Screening COc1cccc(N2CCN(c3c4c(nc5nncn35)CCC4)CC2)c1 returned FUS yeast rescue inactive, TDP43 rescue inconclusive and Abeta yeast res inactive.
`O=C(c1ccco1)c1cn(Cc2ccccc2Cl)c2ccccc12` gave FUS yeast rescue inactive, aSyn rescue 3%, TDP43 rescue inconclusive and Abeta yeast res inactive.
For CCC(=O)c1cn(Cc2ccccc2)c2ccccc12 the results were FUS yeast rescue inactive, aSyn rescue 4%, TDP43 rescue 8.9µM* and Abeta yeast res inactive.
For COCCCn1c(N)c(C(=O)Nc2ccccc2)c2nc3ccccc3nc21 the results were FUS yeast rescue inactive, aSyn rescue 15%, TDP43 rescue 8% and Abeta yeast res inactive.
N#Cc1ccccc1Cn1cc(C(=O)C2CC2)c2ccccc21 was read as FUS yeast rescue inactive, aSyn rescue 11%, TDP43 rescue 20µM* and Abeta yeast res inactive.
For Cc1c(C)c2c(OCC(=O)N[C@@H](C)C(=O)O)cc3c(c2oc1=O)CCC(C)(C)O3 the results were FUS yeast rescue inactive, aSyn rescue 0%, TDP43 rescue inconclusive and Abeta yeast res inactive.
Screening Cc1ccccc1C(=O)Nc1ccc2nc(SCC(=O)N(C)c3ccccc3)sc2c1 returned FUS yeast rescue inconclusive, TDP43 rescue 35µM* and Abeta yeast res inactive.
`CCC(C)NC(=O)c1c(N)n(CCCOC)c2nc3ccccc3nc12` (stereo not given) gave FUS yeast rescue inactive, aSyn rescue 11%, TDP43 rescue 25µM* and Abeta yeast res inactive.
For CCCNC(=O)N1[C@H]2CC[C@@H]1C(C(=O)OC)=C(c1ccc(Cl)c(C(F)(F)F)c1)C2 the results were FUS yeast rescue inactive, aSyn rescue 5%, TDP43 rescue 17% and Abeta yeast res inconclusive.
For CCCCn1c(O)c(C(CC)=NCc2ccc(F)cc2)c(=O)[nH]c1=O the results were FUS yeast rescue inconclusive, aSyn rescue 5%, TDP43 rescue 22µM* and Abeta yeast res inactive.
Screening CC(C)(O)[C@H]1O[C@H]2CC[C@@]3(C)[C@@](O)(CC[C@H]4Cc5c([nH]c6ccccc56)[C@@]43C)C2=CC1=O returned FUS yeast rescue inconclusive, aSyn rescue 3%, TDP43 rescue 22µM* and Abeta yeast res inconclusive.
For C#CCOc1ccc2c(c1)c(C(C)=O)c(C)n2Cc1ccccc1 the results were FUS yeast rescue inactive, aSyn rescue -9%, TDP43 rescue 20µM* and Abeta yeast res inactive.
`N#CSCC(=O)N1c2ccccc2CCc2ccccc21` gave aSyn rescue 0%, TDP43 rescue 18µM* and Abeta yeast res inconclusive.
